Source: PubChem BioAssay (Tox21)
“And” between values parts separate entries of the source, which are not always exact repeats. Identical values can stand only once. Inconclusive results are not listed. A call without a number means that no potency is given here. The source holds several records for some structures; these can differ, active in one and inactive in another. The source made the active and inactive calls. Unless noted, calls follow the shape of the dose curve; as a rule, active = well fitted curve in the direction sought with a large enough effect in the repeat runs; inconclusive = weak or mixed curves; inactive = no such curve, though single readings can be large; an effect the other way counts as inactive or inconclusive.

Tests used:
[1] = qHTS assay to identify aromatase inhibitors - cell viability counter screen (AID 743084);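 also: cells stimulated with testosterone during compound exposure; nearly all actives have a fitted effect of over 55% in size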; also: potency is read from the fitted curve at half-maximal effect
[2] = qHTS assay to identify small molecule that activate the aryl hydrocarbon receptor (AhR) signaling pathway - cell viability counter screen (AID 743086); also: nearly all actives have a fitted effect of over 45% in size; also: potency is read from the fitted curve at half-maximal effect
How it was run: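 HepG2-AhR-luc (HG2L7.5c1) cells, 4000/well, were preincubated 5 h at 37C, exposed to compound in qHTS format for 24 hr at 37C, then given CellTiter-Fluor for 30 min; viability was read as fluorescence in the reporter wells.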

[3] = target: Peroxisome proliferator-activated receptor gamma (Homo sapiens) (UniProt P37231); assay: qHTS assay to identify small molecule agonists of the peroxisome proliferator-activated receptor gamma (PPARg) signaling pathway (AID 743094; active = well fitted activation curve with a large enough effect in the signal ratio in the repeat runs, not every such curve was filed as active; the % refers to the signal ratio)
How it was run: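 Cells from the PPARg UAS-bla HEK293H line are plated and incubated 5 h at 37C. Compounds in DMSO are pinned in and left 17 h at 37C. LiveBLAzer B/G substrate is then added for 1 h at room temperature before fluorescence is measured.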

[4] = target: Peroxisome proliferator-activated receptor gamma (Homo sapiens) (UniProt P37231); assay: qHTS assay to identify small molecule antagonists of the peroxisome proliferator-activated receptor gamma (PPARg) signaling pathway (AID 743191; calls by dose curve; also: series mostly up to about 63 µM; nearly all actives have a fitted effect of over 30% in size)
How it was run: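 GeneBLAzer PPARg UAS-bla HEK293H cells carrying a UAS-driven beta-lactamase reporter were plated at 3000 cells/well, preincubated 5 h at 37C, then given compound for 17 h at 37C; LiveBLAzer B/G FRET substrate was read after 1 h at room temperature.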

[5] = qHTS assay to identify small molecule antagonists of the peroxisome proliferator-activated receptor gamma (PPARg) signaling pathway - cell viability counter screen (AID 743194); details: Potency: co-treated with 50 nM rosiglitazone unless noted; also: nearly all actives have a fitted effect of over 55% in size; also: potency is read from the fitted curve at half-maximal effect
How it was run: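 PPARg-UAS-bla HEK293H cells were plated, rested 5 h at 37 C, then treated with compounds plus rosiglitazone (50 nM final) for 17 h at 37 C; viability was then read by CellTiter-Glo luminescence after 30 min at room temperature.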

[6] = qHTS assay for small molecule agonists of the antioxidant response element (ARE) signaling pathway (AID 743202; active = well fitted activation curve with a large enough effect in the signal ratio in the repeat runs, not every such curve was filed as active; the % refers to the signal ratio; also: potency is read from the fitted curve at half-maximal effect)
How it was run: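 Following a 16 h, 37 C exposure of reporter HepG2 cells (ARE-driven beta-lactamase, 2,000 cells/well) to compounds, FRET substrate was applied for 2 h at room temperature and fluorescence intensity recorded.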

[7] = qHTS assay for small molecule agonists of the antioxidant response element (ARE) signaling pathway - cell viability counter screen (AID 743203; calls by dose curve; also: nearly all actives have a fitted effect of over 55% in size; also: potency is read from the fitted curve at half-maximal effect)
How it was run: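 Cytotoxicity was tested in parallel with the ARE reporter screen. ARE-bla HepG2 cells were exposed to compounds for 16 hrs, and viability was taken from CellTiter-Glo luminescence.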

[8] = qHTS assay for small molecule activators of the heat shock response signaling pathway - cell viability counter screen (AID 743209); also: nearly all actives have a fitted effect of over 50% in size; also: potency is read from the fitted curve at half-maximal effect
How it was run: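 Cytotoxicity counter screen run in parallel with the HSE beta-lactamase reporter, using the same wells. HeLa HSE-bla cells received compound for 5 h at 37 C; ATP-based CellTiter-Glo luminescence was measured after 30 min at room temperature.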

[9] = qHTS assay for small molecule activators of the heat shock response signaling pathway (AID 743210; active = well fitted activation curve with a large enough effect in the signal ratio in the repeat runs, with a control signal flat, not every such curve was filed as active; the % refers to the signal ratio; also: series mostly up to about 63 µM)
How it was run: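 Heat shock element–beta-lactamase HeLa reporter cells; qHTS with compounds for 5 h at 37 C; detection by FRET substrate fluorescence after 2.5 h at RT.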

[10] = qHTS assay to identify small molecule agonists of the peroxisome proliferator-activated receptor delta (PPARd) signaling pathway - cell viability counter screen (AID 743211); also: nearly all actives have a fitted effect of over 55% in size; also: potency is read from the fitted curve at half-maximal effect
How it was run: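 Read-out: CellTiter-Glo luminescence, 30 min RT, measured in the same wells as the beta-lactamase reporter. Cells: GeneBLAzer PPAR delta UAS-bla HEK293H, 3000 cells/well, compound exposure 17 h at 37C.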

[11] = target: Peroxisome proliferator-activated receptor delta (Homo sapiens) (UniProt Q03181); assay: qHTS assay to identify small molecule agonists of the peroxisome proliferator-activated receptor delta (PPARd) signaling pathway (AID 743212; calls by dose curve)
How it was run: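 Beta-lactamase reporter read by fluorescence (LiveBLAzer B/G FRET, 2 h, room temperature). Test agents, in DMSO, incubated at 37 C with PPARd-bla HEK293H cells.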

[12] = qHTS assay to identify small molecule antagonists of the peroxisome proliferator-activated receptor delta (PPARd) signaling pathway - cell viability counter screen (AID 743213); also: nearly all actives have a fitted effect of over 50% in size; also: potency is read from the fitted curve at half-maximal effect
How it was run: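 Agonist-stimulated (L165041, 300 nM final) HEK293H PPARd UAS-bla cells are exposed to compounds for 17 h at 37 C, and ATP-based luminescence (CellTiter-Glo) from the same wells reports cytotoxicity.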

[13] = target: Peroxisome proliferator-activated receptor delta (Homo sapiens) (UniProt Q03181); assay: qHTS assay to identify small molecule antagonists of the peroxisome proliferator-activated receptor delta (PPARd) signaling pathway (AID 743215; active = well fitted inhibition curve with a large enough effect in the signal ratio in the repeat runs, not every such curve was filed as active; the % refers to the signal ratio; also: series mostly up to about 62 µM)
How it was run: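 Cells: HEK293H with a UAS-driven beta-lactamase reporter responsive to PPARd. Compounds were co-added with L165041 (300 nM, final) and incubated 17 h at 37 C before a 2 h room-temperature FRET substrate step and fluorescence reading.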

[14] = qHTS assay to identify small molecule agonists of the farnesoid-X-receptor (FXR) signaling pathway - cell viability counter screen (AID 743218); also: nearly all actives have a fitted effect of over 45% in size; also: potency is read from the fitted curve at half-maximal effect
How it was run: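 Cells were seeded, left 5 h at 37 C and 5% CO2, then dosed with compound in DMSO for 16 h. After the beta-lactamase FRET read, CellTiter-Glo was added and luminescence measured 30 min later.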

[15] = qHTS assay to identify small molecule antagonists of the farnesoid-X-receptor (FXR) signaling pathway - cell viability counter screen (AID 743221; active = well fitted cell-killing curve with a large enough effect in the repeat runs, not every such curve was filed as active; also: nearly all actives have a fitted effect of over 50% in size; also: potency is read from the fitted curve at half-maximal effect)
How it was run: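 HEK 293T FXR-bla cells, 5 h pre-incubation; compound + CDCA 50 uM final, 16 h, 37 C; beta-lactamase FRET read first, then CellTiter-Glo luminescence, 30 min RT.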

[16] = target: Vitamin D3 receptor (Homo sapiens) (UniProt P11473); assay: qHTS assay to identify small molecule agonists of the vitamin D receptor (VDR) signaling pathway (AID 743222; calls by dose curve)
How it was run: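 Cells carrying a VDR-driven beta-lactamase reporter are seeded at 2,000 per well and rested 4 h. Compounds in DMSO are added for 16 h at 37C, and FRET substrate fluorescence is measured after 2 h at room temperature.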

[17] = target: Vitamin D3 receptor (Homo sapiens) (UniProt P11473); assay: qHTS assay to identify small molecule antagonists of the vitamin D receptor (VDR) signaling pathway (AID 743223; active = well fitted inhibition curve with a large enough effect in the signal ratio in the repeat runs, not every such curve was filed as active; the % refers to the signal ratio; also: potency is read from the fitted curve at half-maximal effect)
How it was run: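 Beta-lactamase reporter read-out: FRET substrate fluorescence after 2 h at room temperature, following 16 h exposure of VDR-bla cells to test compound plus 3 nM (final) 1alpha,25-dihydroxyvitamin D3 agonist at 37C.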

[18] = target: Aryl hydrocarbon receptor (Homo sapiens) (UniProt P35869); assay: qHTS assay to identify small molecule that activate the aryl hydrocarbon receptor (AhR) signaling pathway (AID 743085);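 also: HG2L7.5c1 human HepG2 liver cells with stably integrated DRE-driven firefly reporter; series mostly up to about 70 µM; nearly all actives have a fitted effect of over 15% in size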
How it was run: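 Luminescence read-out: ONE-Glo reagent, 30 min at room temperature, in HG2L7.5c1 HepG2 reporter cells treated 24 h at 37C. Viability was measured beforehand by CellTiter-Fluor fluorescence after 30 min at 37C.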

[19] = target: Bile acid receptor (Homo sapiens) (UniProt Q96RI1); assay: qHTS assay to identify small molecule antagonists of the farnesoid-X-receptor (FXR) signaling pathway (AID 743217; active = well fitted inhibition curve with a large enough effect in the signal ratio in the repeat runs, not every such curve was filed as active; the % refers to the signal ratio)
How it was run: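 Cells carrying a UAS-driven beta-lactamase reporter (GeneBLAzer FXR-UAS-bla HEK 293T) were plated and rested 5 h at 37 °C. Compounds in DMSO were added alongside chenodeoxycholic acid agonist at 50 uM final and left 16 h at 37 °C before FRET substrate readout.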

[20] = target: Bile acid receptor (Homo sapiens) (UniProt Q96RI1); assay: qHTS assay to identify small molecule agonists of the farnesoid-X-receptor (FXR) signaling pathway (AID 743220; active = well fitted activation curve with a large enough effect in the signal ratio in the repeat runs, not every such curve was filed as active; the % refers to the signal ratio)
How it was run: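 FXR-UAS-bla HEK 293T cells carrying a UAS-driven beta-lactamase reporter were plated for 5 h at 37C/5% CO2, then exposed to DMSO-dissolved Tox21 10K compounds for 16 h at 37C. A LiveBLAzer B/G FRET substrate was loaded for 2 h at room temperature before fluorescence reading.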

Chain of Peroxisome proliferator-activated receptor delta (Homo sapiens) (Q03181 whole entry, looked up): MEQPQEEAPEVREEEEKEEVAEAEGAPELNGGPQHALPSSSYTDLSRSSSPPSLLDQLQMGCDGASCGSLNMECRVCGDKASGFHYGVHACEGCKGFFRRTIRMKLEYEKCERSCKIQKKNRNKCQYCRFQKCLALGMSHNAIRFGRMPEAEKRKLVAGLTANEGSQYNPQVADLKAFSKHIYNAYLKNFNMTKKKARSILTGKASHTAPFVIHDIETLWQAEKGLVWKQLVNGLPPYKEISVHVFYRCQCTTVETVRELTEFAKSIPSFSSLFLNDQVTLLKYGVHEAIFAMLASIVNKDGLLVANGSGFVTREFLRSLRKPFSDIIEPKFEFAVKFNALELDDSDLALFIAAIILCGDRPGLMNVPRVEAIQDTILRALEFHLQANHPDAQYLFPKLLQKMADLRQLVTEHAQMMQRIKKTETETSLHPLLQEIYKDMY
Chain of Peroxisome proliferator-activated receptor gamma (Homo sapiens) (P37231 whole entry, looked up): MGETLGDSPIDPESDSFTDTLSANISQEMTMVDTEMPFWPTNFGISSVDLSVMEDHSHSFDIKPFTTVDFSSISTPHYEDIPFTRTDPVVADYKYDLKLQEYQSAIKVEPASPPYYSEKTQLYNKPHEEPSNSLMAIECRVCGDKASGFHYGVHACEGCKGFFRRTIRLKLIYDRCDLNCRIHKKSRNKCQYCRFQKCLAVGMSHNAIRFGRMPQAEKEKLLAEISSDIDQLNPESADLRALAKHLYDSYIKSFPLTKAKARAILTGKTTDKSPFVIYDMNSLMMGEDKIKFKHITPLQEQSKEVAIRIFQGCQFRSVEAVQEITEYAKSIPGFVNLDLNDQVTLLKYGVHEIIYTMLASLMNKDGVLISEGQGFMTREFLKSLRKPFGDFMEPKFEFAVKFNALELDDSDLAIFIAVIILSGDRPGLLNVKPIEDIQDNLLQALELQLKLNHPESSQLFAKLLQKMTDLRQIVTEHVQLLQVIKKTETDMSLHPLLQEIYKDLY
Chain of Aryl hydrocarbon receptor (Homo sapiens) (P35869 whole entry, looked up): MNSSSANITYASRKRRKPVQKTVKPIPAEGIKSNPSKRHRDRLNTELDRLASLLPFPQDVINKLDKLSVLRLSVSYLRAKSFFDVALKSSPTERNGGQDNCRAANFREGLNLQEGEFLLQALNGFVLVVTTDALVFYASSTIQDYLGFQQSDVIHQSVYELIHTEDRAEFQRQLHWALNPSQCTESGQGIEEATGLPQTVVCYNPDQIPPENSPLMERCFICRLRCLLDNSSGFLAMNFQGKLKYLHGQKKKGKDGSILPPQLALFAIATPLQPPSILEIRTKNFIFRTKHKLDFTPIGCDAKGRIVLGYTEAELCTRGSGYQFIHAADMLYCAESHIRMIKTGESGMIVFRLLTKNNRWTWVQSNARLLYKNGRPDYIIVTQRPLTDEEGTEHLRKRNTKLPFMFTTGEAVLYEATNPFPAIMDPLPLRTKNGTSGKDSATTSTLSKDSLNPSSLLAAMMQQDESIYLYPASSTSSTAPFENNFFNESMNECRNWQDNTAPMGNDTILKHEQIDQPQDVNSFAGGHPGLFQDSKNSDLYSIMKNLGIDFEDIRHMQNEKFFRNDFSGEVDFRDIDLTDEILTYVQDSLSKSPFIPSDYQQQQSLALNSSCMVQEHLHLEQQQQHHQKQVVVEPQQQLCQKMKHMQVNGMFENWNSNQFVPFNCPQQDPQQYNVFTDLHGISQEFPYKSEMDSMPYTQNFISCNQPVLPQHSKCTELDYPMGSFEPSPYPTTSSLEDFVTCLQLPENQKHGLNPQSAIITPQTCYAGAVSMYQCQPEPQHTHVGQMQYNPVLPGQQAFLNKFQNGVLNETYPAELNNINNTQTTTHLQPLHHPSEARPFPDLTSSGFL
Chain of Vitamin D3 receptor (Homo sapiens) (P11473 whole entry, looked up): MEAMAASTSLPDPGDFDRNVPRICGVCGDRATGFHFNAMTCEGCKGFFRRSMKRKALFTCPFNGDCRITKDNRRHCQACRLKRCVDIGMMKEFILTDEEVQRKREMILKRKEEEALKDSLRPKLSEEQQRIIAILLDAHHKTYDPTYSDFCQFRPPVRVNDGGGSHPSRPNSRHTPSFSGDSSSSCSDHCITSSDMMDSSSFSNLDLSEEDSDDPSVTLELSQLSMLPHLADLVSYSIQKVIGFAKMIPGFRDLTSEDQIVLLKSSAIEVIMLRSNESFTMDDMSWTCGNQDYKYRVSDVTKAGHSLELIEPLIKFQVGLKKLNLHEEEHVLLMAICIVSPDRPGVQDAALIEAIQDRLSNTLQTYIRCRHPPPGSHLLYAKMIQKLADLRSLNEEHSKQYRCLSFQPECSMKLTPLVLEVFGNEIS
Chain of Bile acid receptor (Homo sapiens) (Q96RI1 whole entry, looked up): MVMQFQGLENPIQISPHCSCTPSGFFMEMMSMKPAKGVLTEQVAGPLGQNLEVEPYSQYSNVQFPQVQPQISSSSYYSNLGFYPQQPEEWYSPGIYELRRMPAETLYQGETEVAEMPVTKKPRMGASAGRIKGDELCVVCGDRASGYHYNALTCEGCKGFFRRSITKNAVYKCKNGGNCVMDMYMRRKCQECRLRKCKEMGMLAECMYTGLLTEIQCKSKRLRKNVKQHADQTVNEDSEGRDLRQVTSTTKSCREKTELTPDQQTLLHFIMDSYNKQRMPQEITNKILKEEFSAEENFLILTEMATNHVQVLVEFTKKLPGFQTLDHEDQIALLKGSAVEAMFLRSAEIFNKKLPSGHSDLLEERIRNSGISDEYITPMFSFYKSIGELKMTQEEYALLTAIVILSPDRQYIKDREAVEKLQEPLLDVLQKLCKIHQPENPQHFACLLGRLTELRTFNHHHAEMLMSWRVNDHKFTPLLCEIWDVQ

SMILES	Potency [1]	Potency [2]	outcome [3]	Potency [4]	Potency [5]	Potency [6]	Potency [7]	Potency [8]	outcome [9]	Potency [10]	outcome [11]	Potency [12]	outcome [13]	Potency [14]	Potency [15]	outcome [16]	Potency [17]	Potency [18]	Potency [19]	outcome [20]
O=C(O)C(Cl)(Cl)Cl	inactive	inactive	inactive	inactive	inactive	inactive	inactive	inactive	inactive	inactive	inactive	inactive	inactive	inactive	inactive	inactive	inactive	–	–	–
Nc1ccccc1	inactive	inactive	inactive	inactive	inactive	inactive	inactive	inactive	inactive	inactive	–	inactive	–	inactive	inactive	inactive	inactive	–	–	–
O=[N+]([O-])O	inactive	inactive	–	–	inactive	inactive	inactive	inactive	–	inactive	–	inactive	–	inactive	inactive	–	–	inactive	–	–
CCC[N+]1(C)CCCCC1	inactive	inactive	–	–	inactive	inactive	inactive	inactive	inactive	inactive	–	–	–	inactive	inactive	–	–	inactive	–	–
CC[N+]1(C)CCCC1	inactive	inactive	–	–	inactive	inactive	inactive	inactive	inactive	inactive	–	–	–	inactive	inactive	–	–	inactive	–	–
CCCCCCCCCCCCCCCCn1cc[n+](C)c1	–	62.4 µM (active) and inactive and 30.7 µM (active)	inactive	inactive	–	–	–	–	inactive	–	inactive	–	inactive	inactive and 44 µM (active) and 21.9 µM (active)	–	inactive	15.5 µM (active)	inactive	–	–
CCCCCCCCn1cc[n+](C)c1	inactive	inactive	–	–	inactive	4.32 µM (active) and 5.49 µM (active)	inactive	inactive	inactive	inactive	–	–	–	inactive	inactive	inactive	inactive	inactive	–	–
CCCCCCn1cc[n+](C)c1	inactive	inactive	–	–	inactive	–	inactive	inactive	–	inactive	–	–	–	inactive	inactive	–	–	inactive	–	–
CC(=O)O	inactive	inactive	–	–	inactive	inactive	inactive	inactive	–	inactive	–	–	–	inactive	inactive	–	–	inactive	–	–
CCCn1cc[n+](C)c1	inactive	inactive	inactive	inactive	inactive	inactive	inactive	inactive	inactive	inactive	inactive	–	inactive	inactive	inactive	–	–	–	–	–
Oc1cccc2cccnc12	1.38 µM (active) and 686 nM (active)	inactive and 18.8 µM (active) and 2.05 µM (active)	–	–	inactive	6.14 µM (active) and 25.9 µM (active) and inactive	inactive and 4.33 µM (active)	876 nM (active) and inactive and 710 nM (active)	inactive	414 nM (active) and 155 nM (active) and inactive	–	–	–	inactive and 949 nM (active)	776 nM [cytotoxic] (active) and inactive	inactive	inactive	–	–	–
CCC(=O)C(CC(C)N(C)C)(c1ccccc1)c1ccccc1 (centres undefined)	–	inactive	inactive	inactive	inactive	–	inactive	inactive	inactive	–	–	–	inactive	inactive	inactive	–	–	inactive	inactive	inactive
CCCC[N+]1(C)CCCC1	inactive	inactive	–	–	inactive	inactive	inactive	inactive	inactive	inactive	–	inactive	–	inactive	inactive	–	–	–	–	–
O=C(O)CCl	inactive	inactive	inactive	inactive	inactive	inactive	inactive	inactive	inactive	inactive	–	–	–	inactive	inactive	inactive	inactive	–	–	–
CCCC[n+]1ccc(C)cc1	inactive	inactive	–	–	inactive and 48.7 µM [setting not given] (active)	3.91 µM (active) and 4.33 µM (active) and inactive	inactive	54.7 µM (active) and inactive	inactive	inactive and 48.7 µM (active)	–	inactive and 43.4 µM (active)	–	inactive	inactive	–	–	–	–	–
CC[n+]1ccccc1	inactive and 54 µM (active)	inactive	inactive	inactive	inactive	inactive and 2.71 µM (active)	inactive	inactive	–	inactive	–	inactive	–	inactive	inactive	–	–	–	–	–
O=C(O)COc1ccc(Cl)cc1Cl	–	inactive	–	–	inactive	inactive	inactive	inactive	–	inactive	inactive	–	inactive	inactive	inactive	inactive	inactive	–	–	–
CCCC[n+]1ccccc1C	inactive	inactive	–	–	inactive	–	inactive	inactive	inactive	inactive	–	–	–	inactive	inactive	–	–	–	–	–
O=C(O)c1ccccc1O	–	inactive	–	–	inactive	inactive	inactive	inactive	–	inactive	–	inactive	–	inactive	inactive	–	–	–	–	–
